aSyn 5UTR act: Activators working through SNCA 5'UTR binding (MLPCN); 300,000 tested, 7.1% active; activity score, % (tested at 7.5 µM), hits read low; alpha-synuclein 5'UTR reporter, activators screen; in the data active = activity score below about -60%
Starred values were filed as active, the others as inactive. These entries were drawn from the full list.

SMILES | aSyn 5UTR act
CCc1nnc(NC(=O)c2cccc(NC(=O)C(C)C)c2)s1 | -81*
O=C(N/N=C\c1ccc([N+](=O)[O-])s1)c1cncc(Br)c1 | 77
Cn1nnnc1SCC(=O)Nc1nc2c(s1)CCCC2 | -102*
NC(=O)CCCn1c(C(=O)c2cc(Cl)c(N)c(Cl)c2)c2ccc([N+](=O)[O-])cc2[n+]1[O-] | 71
COc1ccc(OCCOc2ccc(C)nc2[N+](=O)[O-])cc1 | -106*
Cc1ccc(C(=O)NNc2cc(N3CCCC3)nc(N3CCCC3)n2)cc1 | 74
c1ccc(CSCc2cn3ccccc3n2)cc1 | -135*
CCC(C)c1ccc2oc(-c3ccc(NC(=O)Cn4cnc5c(=O)n(C)c(=O)n(C)c54)cc3)nc2c1 (centres undefined) | -114*
COC(=O)CCC(=O)NC(=S)Nc1sc(C)c(C)c1C(N)=O | 90
Cc1ccc(-c2nnc3c(C(F)(F)F)nc4ccccc4n23)cc1 | 71
COc1ccccc1/C=N/Nc1nncc2ccccc12 | -132*
O=C(CN1CCN(Cc2ccccc2)CC1)N/N=C\C=C/c1ccco1 | -71*
O=C(N/N=C/c1ccc(N2CCOCC2)cc1)c1cccs1 | -179*
COc1cccc(C(=O)Nc2nnc(-c3ccccc3)s2)c1 | -224*
CN(C)c1ccc(-c2nnc(-c3cccs3)o2)cc1 | 82
CCCCCn1nc(C)c(/C=N/NC(=O)c2ccoc2C)c1C | -171*
CCc1ccc2nc(N3CCN(C(=O)C(C)(C)C)CC3)sc2c1 | -98*
CCN(CC1CCCO1)C(=O)c1cc(COc2cc(C)c(Cl)c(C)c2)on1 (centres undefined) | -129*
O=C(/C=C/c1cccs1)NC(=S)NNC(=O)c1ccccc1O | 103
CCCCn1cnc2c(oc3ccccc32)c1=O | -121*
O=C(Oc1ccc(/C=N/NC(=O)c2ccccn2)cc1)c1ccc(Br)cc1 | -124*
COc1cccc(N2CCN(C3C4CC5CC(C4)CC3C5)CC2)c1 (centres undefined) | -95*
Cc1cc(C)c(O)c(-c2cc(C(=O)Nc3cccnc3)[nH]n2)c1 | -108*
CCCCCCCCCCn1c2c(c(=N)c3c1CCC3)CCC2 | 71
CC(Sc1nnc(NCc2ccccc2)s1)C(=O)Nc1ccc2c(c1)C(=O)c1ccccc1C2=O (centres undefined) | -165*
SMILES | aSyn 5UTR act
O=C(c1ccc(Cl)c([N+](=O)[O-])c1)N(c1ccccn1)c1ccccn1 | -98*
c1ccc(CCNCC2COc3ccccc3O2)cc1 (centres undefined) | -64*
O=C(Nc1ccccc1[N+](=O)[O-])C1COc2ccccc2O1 (centres undefined) | -221*
Cc1ccc(Nc2nc(NCc3ccco3)c3ccccc3n2)cc1 | -139*
Cn1cc(C(=O)Nc2ccc3c(c2)CCC3)cn1 | -105*
Cn1c(N)c(C(=O)Nc2ccc3ccccc3c2)sc1=S | -186*
CN(C)c1ccc(C(=S)NC2CCCCC2)cc1 | -111*
Cc1cnc(NC(=O)c2cc3c(s2)CCCC3)s1 | 65
CCN1CCN(c2ncnc3c2cnn3-c2ccccc2)CC1 | -98*
COc1cccc(C(=O)NCCC2=CCCCC2)c1OC | -117*
Cc1ccn2c(c1)nc(=S)n2C(=O)c1ccccc1 | -100*
COc1ccc(C2=NN3C(C2)c2ccccc2OC3c2cccs2)cc1 (centres undefined) | -190*
CCN(CC)S(=O)(=O)c1cc(C(=O)Nc2cc(C)[nH]n2)ccc1Cl | -161*
CC(C)NC(=O)c1ccccc1NC(=O)/C=C/c1cccc([N+](=O)[O-])c1 | 63
O=C(Nc1nnc(-c2ccc3c(c2)OCCO3)o1)C1CCCCC1 | -88*
Cc1nc(-c2ccc(NC(=O)c3ccc(Br)o3)cc2)cs1 | -175*
COC(=O)CSc1nc(-c2ccccc2)cc(-c2ccco2)c1C#N | -64*
O=C(CSCc1ccccc1Cl)N1CCN(c2ccccn2)CC1 | -82*
Cc1ccc(C(=O)CNc2ccc(Br)cc2)cc1 | -71*
CN(C)c1ccc(CNc2nc3ccccc3s2)cc1 | 80
CC(Sc1nnc(-c2cccnc2)n1-c1ccccc1)C(=O)NCc1ccc2c(c1)OCO2 (centres undefined) | -71*
CCc1ccc(C(=O)N/N=C(\C)c2ccncc2)s1 | -93*
Cc1ccsc1/C=C1\CCC(C2CCCC2)C1=O (centres undefined) | -163*
COc1ccc(-c2nnc(-c3ccc(N)cc3)o2)cc1 | -113*
Cc1cnc(NC(=O)c2ccco2)s1 | -94*
SMILES | aSyn 5UTR act
CN1CCN(CC/C=C2/c3ccccc3Sc3ccc(S(=O)(=O)N(C)C)cc32)CC1 | -97*
CSc1ccc(CN(C)C(=O)c2cc3ccccc3o2)cc1 | -67*
Clc1ccccc1-c1nnc(-c2ccc3c(c2)OCO3)o1 | -82*
COc1cccc(CN2C(=O)C3(C(C#N)=C(N)OC4=C3C(=O)CCC4)c3ccccc32)c1 (centres undefined) | 63
CCCC(=O)N1CCCC(C(=O)c2cccc(OC(C)C)c2)C1 (centres undefined) | -80*
COc1cc(O)oc1C=Nc1ccc(C(F)(F)F)cc1 | -89*
C/C(=N\Nc1ccccc1C(=O)O)c1ccncc1 | -132*
CC(C)(C)SCCNC(=O)c1ccc(CN2CCc3ccccc3C2)cc1 | -63*
COC(=O)c1ccc(NC(=O)C2CCCO2)cc1 (centres undefined) | -64*
COc1ccc(/C=C/C(=O)Nc2ccc(-n3nncc3-c3ccc(OC)c(OC)c3)cc2)cc1OC | 59

High-throughput results: PubChem, Broad Institute
